target: GPRC5C; experiment: pooled miR-30 sensor sort-seq; sequence = guide strand; details: shRNA

| Sequence | sensor-assay potency score (higher = more potent) |
| --- | --- |
| TCACAGAGGAGCAAGATCCAGG | -0.72 |
| TCGTAAGCTCCTTCGGACGGAA | -0.916 |
| TAGTACAGGGGGTTGAGGCCTT | 0.25 |
| TCCTTCGGACGGAACTTTGTGC | -0.974 |
| ATGATGGTGAGCACAAACGTGG | -1.32 |
| ATGGTGAGCACAAACGTGGTGA | -0.43 |
| TGATGTCGTAAGCTCCTTCGGA | -0.537 |
| TTCGGACGGAACTTTGTGCATC | -0.913 |
| TTCTTGCCGTCTTTCGGCGGTG | -1.04 |
| AAGACCTGAGAGTTCTTGCCGT | 0.1 |
| TGAGGTTGCAGGAATCTCCAGA | 0.399 |
| TTGGTGTCCTGCACAAAGGGGA | -0.48 |

Reference: the OligoGym collection
